# In all, about 310,000 compounds went through this assay and about 18,000 (5.8%) were called active. Another 22% or so got no clear call; they are omitted. Shown is part of a subset that was picked to be rich in actives. Values without a mark were called inactive. Calls follow the shape of the dose curve; as a rule, active = well fitted inhibition curve with a large enough effect; inconclusive = small, poorly fitted or top-dose-only effect, or another doubt; inactive = no such curve, though single readings can be large or run the other way.
# Assay: Primary qHTS for delayed death inhibitors of the malarial parasite plastid, 48 hour incubation
# Conditions: P. falciparum luciferase growth in erythrocytes; series mostly up to 28.7 µM; activity change, negative = inhibition: at the top concentration
# In short: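 Cell-based growth assay: transgenic P. falciparum expressing firefly luciferase, cultured in red cells within RPMI 1640 containing 0.5% w/v Albumax, 24 mM bicarbonate and gentamycin. A drop in luciferase activity indicates inhibition.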
# % is scaled to controls: 0 for no effect and ±100 for the full control effect; potency is read from the fitted curve at half-maximal effect.
Structure (SMILES),"activity change, negative = inhibition [%]",Potency
COCCNC(=O)C(c1ccc(C)cc1)N(C(=O)CCC(=O)Nc1ccccn1)c1cccc(C)c1 (configuration not stated),-7.09,–
CC(=O)c1ccc2c(c1)c1ccccc1n2CC(C)C,-5.48,–
Cc1nc(N2CCN(c3ccccn3)CC2)c2c(C)c(C(=O)Nc3ccc(F)cc3)sc2n1,–,13.1 µM (active)
Cc1nn(-c2ccccc2)c(C)c1NC(=O)COc1ccc(Cl)cc1Cl,-13.7,–
Cc1cc(C)cc(C(=O)N(CCc2ccccc2)C2=CC3CCC(C2)N3C)c1 (configuration not stated),–,11.7 µM (active)
Cc1cc(C)cc(OCC(=O)OCC(=O)NC2CCCC2)c1,54.4,–
CCN1CCCC1Cn1cnc2c([nH]c3cc(OC)ccc32)c1=O (configuration not stated),9.43,–
CSCCC(NC(=O)COc1ccccc1)C(=O)OCCOc1ccc(F)cc1 (configuration not stated),-6.23,–
O=C(CCn1nnc2ccccc21)OCC(=O)c1ccc([N+](=O)[O-])cc1,15.2,–
COc1cc(COCC(O)CN2CCN(Cc3ccc4c(c3)OCO4)CC2)cc(OC)c1OC (configuration not stated),0,–
CCOC(=O)c1c(C)[nH]c(C)c1S(=O)(=O)N(C)CC(=O)Nc1ccccc1C,-4.45,–
OC(CNCc1ccc(Cl)c(Cl)c1)c1ccccc1 (configuration not stated),–,5.86 µM (active)
CCc1cc(=O)oc2c(C)c(OCC(=O)N3CC[C@@]4(O)CCCC[C@H]4C3)ccc12,-23.9,–
COc1cccc(C(=O)OCc2cc(=O)oc3c(C)c(C)ccc23)c1OC,3.93,–
Nc1cc(=O)nc(SCc2ccccc2)n1Cc1ccco1,-0.468,–
CCOc1ccc(S(=O)(=O)N2CCN=C2Cc2ccccc2)cc1C,3.8,–
COCCn1c(Cc2cccn2C)nnc1SCC(=O)Nc1nccs1,-4.4,–
COc1ccc(NC(=O)N2CCC(Cc3ccccc3)CC2)cc1,-24.4,–
COc1ccc(CNC(=O)CNC(=O)c2sc3ccccc3c2Cl)cc1OC,5.71,–
COc1cccc(-n2c(N)cc(=O)nc2SCC(=O)Nc2cc(C)on2)c1,-20,–
Cc1cc(-c2ccc(C)c(S(=O)(=O)Nc3ccc(S(N)(=O)=O)cc3)c2)on1,24.5,–
O=C(NCc1nnc(SCC(=O)N2CCCCCC2)o1)c1ccc(F)cc1,-11.3,–
CCOC(=O)C1=C(C)NC(=O)N(C(C)=O)C1c1ccc(Cl)cc1 (configuration not stated),–,5.22 µM (active)
NS(=O)(=O)c1ccc(N=Nc2c(O)[nH]c3ccc(Br)cc23)cc1,-18.2,–
O=C(NCc1ccco1)c1ccc([N+](=O)[O-])cc1Cl,14.9,–
CN1C(C(=O)NCc2ccco2)CC2Cn3c(nc4ccccc43)C21 (configuration not stated),-29.7,–
Cc1ccnc(N2CCN(C(=O)CSc3nc4ccccc4nc3N3CCCCC3)CC2)c1,–,13.1 µM (active)

# Reference: PubChem BioAssay AID504832 (National Center for Advancing Translational Sciences (NCATS), 2011)
